# From PubChem BioAssay
# Activity calls are given as the source filed them.
# What was measured:
# [1] = optical density shifts of acrAB sulA E. coli – strain DRC41, OD650, 48 h, E. coli filamentation inducer project, primary screen (AID 1152); conditions: higher = more signal, called active from +8 up or from −8 down;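 also: E. coli MC1000 strain DRC41 lacking acrAB efflux pump and sulA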
# [2] = probe aLefty1 binding on compound microarray – biochemical, small-molecule microarray, 635/667 nm fluorescence, primary screen (AID 1153); conditions: higher = more signal;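 also: score merges spot fluorescence with signal-to-noise ratio from the scanned slide images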
# [3] = plasmodial surface anion channel blockers, osmotic lysis – cell-based, P. falciparum Indochina, OD700, 1 h, primary screen (AID 1154); conditions: P. falciparum Indochina infected RBC osmotic lysis, higher = more signal, called active from +8 up or from −8 down
# [4] = plasmodial surface anion channel blockers, osmotic lysis – cell-based, P. falciparum Indochina, OD700, 2 h, primary screen (AID 1155);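 also: lysis reports solute entry through the parasite surface anion channel PSAC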; conditions: P. falciparum Indochina infected erythrocytes, higher = more signal, called active from +8 up or from −8 down
# [5] = changes in parasitized red cell lysis, either direction – P. falciparum Indochina, OD700, 3 h, PSAC antagonist project, primary screen (AID 1156); conditions: P. falciparum-infected erythrocytes, osmotic lysis, higher = more signal, called active from +8 up or from −8 down
# [6] = plasmodial surface anion channel blockers, osmotic lysis – cell-based, P. falciparum Indochina, OD700, 18 h, primary screen (AID 1157); conditions: P. falciparum Indochina infected erythrocytes, osmotic lysis OD700, 18 h; higher = more signal, called active from +8 up or from −8 down
# [7] = S6 kinase pathway phospho-S6 level changes – cell-based, A549, cytoblot, luminescence, serum-stimulated, primary screen (AID 1158); conditions: 5 h, higher = more signal;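 also: serum-stimulated A549 lung adenocarcinoma cells; signal is phosphorylated S6 detected by cytoblot immunostaining with HRP secondary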
# [8] = target: NADPH oxidase 2 (Homo sapiens) (UniProt P04839); assay: compounds shifting NOX2 Amplex Red fluorescence – cell-based, HEK293-NOX2, PMA-stimulated, NOX inhibitor project, primary screen (AID 1159); conditions: 45 min, higher = more signal, called active from +8 up or from −8 down; also: test concentration not given here
# Chain of NADPH oxidase 2 (Homo sapiens) (P04839 whole entry, looked up): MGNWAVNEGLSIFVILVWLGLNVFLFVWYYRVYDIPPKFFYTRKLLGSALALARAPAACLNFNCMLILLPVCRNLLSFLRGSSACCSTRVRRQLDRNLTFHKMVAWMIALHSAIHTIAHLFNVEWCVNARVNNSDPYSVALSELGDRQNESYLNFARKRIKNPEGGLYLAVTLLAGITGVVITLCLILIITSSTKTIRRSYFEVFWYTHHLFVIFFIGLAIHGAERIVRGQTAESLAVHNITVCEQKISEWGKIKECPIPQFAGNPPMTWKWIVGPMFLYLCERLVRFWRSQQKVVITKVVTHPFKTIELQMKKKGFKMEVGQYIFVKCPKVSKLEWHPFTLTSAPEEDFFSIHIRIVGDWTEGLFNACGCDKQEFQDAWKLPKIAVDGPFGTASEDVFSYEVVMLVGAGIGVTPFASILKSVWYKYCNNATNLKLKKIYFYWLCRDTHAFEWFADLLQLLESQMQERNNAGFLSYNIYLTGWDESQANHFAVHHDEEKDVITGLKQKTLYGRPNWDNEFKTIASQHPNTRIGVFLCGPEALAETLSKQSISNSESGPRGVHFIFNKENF
# [9] = target: NADPH oxidase 4 (Homo sapiens) (UniProt Q9NPH5); assay: compounds shifting NOX4 Amplex Red fluorescence – cell-based, HEK293-NOX4, tetracycline-induced, NOX inhibitor project, primary screen (AID 1160); conditions: HEK293-NOX4, Amplex Red H2O2 fluorescence, 45 min; higher = more signal, called active from +8 up or from −8 down
# Chain of NADPH oxidase 4 (Homo sapiens) (Q9NPH5 whole entry, looked up): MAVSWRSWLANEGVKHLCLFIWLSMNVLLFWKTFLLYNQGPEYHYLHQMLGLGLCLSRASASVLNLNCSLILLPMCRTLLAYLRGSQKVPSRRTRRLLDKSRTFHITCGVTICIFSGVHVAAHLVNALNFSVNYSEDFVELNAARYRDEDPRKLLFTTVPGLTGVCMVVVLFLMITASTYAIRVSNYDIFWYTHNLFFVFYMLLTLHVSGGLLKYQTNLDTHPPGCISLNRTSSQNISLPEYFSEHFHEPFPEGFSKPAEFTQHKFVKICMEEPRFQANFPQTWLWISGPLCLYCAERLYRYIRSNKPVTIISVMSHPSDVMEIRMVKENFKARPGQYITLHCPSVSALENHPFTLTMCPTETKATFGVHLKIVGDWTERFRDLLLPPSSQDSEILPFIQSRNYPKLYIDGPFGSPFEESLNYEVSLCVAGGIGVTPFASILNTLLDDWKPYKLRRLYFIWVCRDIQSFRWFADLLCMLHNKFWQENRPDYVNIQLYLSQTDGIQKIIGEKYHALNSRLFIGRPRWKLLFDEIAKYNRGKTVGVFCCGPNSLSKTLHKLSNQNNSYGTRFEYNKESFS
# [10] = target: NADPH oxidase 5 (Homo sapiens) (UniProt Q96PH1); assay: compounds shifting NOX5 Amplex Red fluorescence – cell-based, HEK293-NOX5, NOX inhibitor project, primary screen (AID 1161); conditions: HEK293-NOX5, ionomycin, 45 min, higher = more signal
# Chain of NADPH oxidase 5 (Homo sapiens) (Q96PH1 whole entry, looked up): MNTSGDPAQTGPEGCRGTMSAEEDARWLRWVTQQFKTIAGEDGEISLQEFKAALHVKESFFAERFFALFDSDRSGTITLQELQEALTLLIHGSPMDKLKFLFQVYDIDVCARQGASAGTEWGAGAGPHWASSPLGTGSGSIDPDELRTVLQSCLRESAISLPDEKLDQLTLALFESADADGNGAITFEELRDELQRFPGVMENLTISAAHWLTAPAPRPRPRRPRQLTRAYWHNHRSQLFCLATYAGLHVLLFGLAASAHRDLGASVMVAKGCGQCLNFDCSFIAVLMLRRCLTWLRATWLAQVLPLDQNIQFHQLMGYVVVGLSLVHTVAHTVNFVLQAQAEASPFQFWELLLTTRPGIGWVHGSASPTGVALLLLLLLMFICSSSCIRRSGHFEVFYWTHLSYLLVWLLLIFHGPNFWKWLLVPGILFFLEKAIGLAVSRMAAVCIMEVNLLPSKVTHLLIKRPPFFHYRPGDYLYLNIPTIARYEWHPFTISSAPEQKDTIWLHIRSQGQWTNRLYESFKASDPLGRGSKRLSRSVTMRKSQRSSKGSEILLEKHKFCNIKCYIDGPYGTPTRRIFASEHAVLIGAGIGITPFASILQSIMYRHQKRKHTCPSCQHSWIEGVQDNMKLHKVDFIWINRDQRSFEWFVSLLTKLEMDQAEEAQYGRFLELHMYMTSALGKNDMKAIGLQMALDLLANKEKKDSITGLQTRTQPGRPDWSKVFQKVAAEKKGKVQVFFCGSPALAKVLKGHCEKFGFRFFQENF
# [11] = compound effects on lung adenocarcinoma cell viability – A549, calcein-AM fluorescence, 48 h, basal, profiling panel (AID 1162); conditions: higher = more signal; also: test concentration not given here
# [12] = compound effects on differentiated 3T3-L1 adipocyte viability – cell-based, 3T3-L1 adipocytes, calcein-AM fluorescence, 48 h, basal, profiling panel (AID 1163); conditions: 3T3-L1 adipocytes viability, higher = more signal; also: test concentration not given here
# [13] = compound effects on hepatocellular carcinoma cell viability – HepG2, calcein-AM fluorescence, 48 h, basal, profiling panel (AID 1164); conditions: higher = more signal; also: test concentration not given here
# [14] = compound effects on multiple myeloma cell viability – MM1S, calcein-AM fluorescence, 48 h, basal, profiling panel (AID 1165); conditions: higher = more signal; also: test concentration not given here
# [15] = calcein-AM signal in unstimulated myeloma cells – cell-based, calcein-AM fluorescence, 48 h, PK04 Diversity Set, profiling panel (AID 1166); conditions: RPMI8226 myeloma viability, higher = more signal;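 also: cells grown under basal conditions without added stimulus; test concentration not given here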
# [16] = JC-1 mitochondrial signal, unstimulated HepG2 cells – cell-based, JC-1 fluorescence, 24 h, 100 nL compound, profiling panel (AID 1167); conditions: HepG2 mitochondrial potential, higher = more signal; also: test concentration not given here
# [17] = JC-1 mitochondrial signal, unstimulated adipocytes – cell-based, JC-1 fluorescence, 3T3-L1 adipocytes, 24 h, 100 nL compound, profiling panel (AID 1168); conditions: JC-1 mitochondrial fluorescence, higher = more signal, called active from +8 up or from −8 down; also: test concentration not given here
# [18] = JC-1 mitochondrial signal, unstimulated myeloma cells – cell-based, JC-1 fluorescence, RPMI8226, 24 h, 100 nL compound, profiling panel (AID 1169); conditions: JC-1 mitochondrial potential fluorescence, higher = more signal; also: test concentration not given here
# [19] = JC-1 mitochondrial signal, unstimulated MM1S myeloma – cell-based, JC-1 fluorescence, 24 h, 100 nL compound, profiling panel (AID 1170); conditions: MM1S mitochondrial potential, higher = more signal; also: test concentration not given here
# [20] = resazurin metabolic signal in A549 cells – cell-based, resazurin fluorescence, 24 h, PK04 Diversity Set, profiling panel (AID 1171); conditions: A549 viability, higher = more signal, called active from +8 up or from −8 down; also: test concentration not given here
SMILES,z-score [1],composite z-score [2],z-score [3],z-score [4],z-score [5],z-score [6],z-score [7],z-score [8],z-score [9],z-score [10],z-score [11],z-score [12],z-score [13],z-score [14],z-score [15],z-score [16],z-score [17],z-score [18],z-score [19],z-score [20]
COc1ccc(C(O)C2C=CC3C(=O)N(c4ccccc4)C(=O)C3N2Nc2ccccc2)cc1 (stereo not given),-1.04 (inactive),0.411,10.9 (active),2.15 (inactive),0.332 (inactive),1.27 (inactive),-1.44,-2.06 (inactive),-3.23 (inactive),-2.84,-0.0572,-0.936,0.204,0.254,0.0459,-1.2,-0.233 (inactive),-0.402,-0.626,0.117 (inactive)
C=C(C(=O)CC[C@@H](OC(=O)c1ccccc1-c1ccccc1C(=O)O)c1ccccc1OCCO)C(C)C,0.0884 (inactive),0.15,4.57 (inactive),0.769 (inactive),1.56 (inactive),0.232 (inactive),0.689,-0.518 (inactive),-0.798 (inactive),-1.48,-0.0081,0.707,-0.188,-2.67,-1.92,-1.1,0.758 (inactive),0.0612,-0.281,0.63 (inactive)
[N-]=[N+]=NCc1ccccc1[C@@H]1OC(c2ccc(OCCCO)cc2)=N[C@]1(Cc1ccccc1)C(=O)NCCN1CCOCC1,0.745 (inactive),0.345,18 (active),3.55 (inactive),1.97 (inactive),1.13 (inactive),-0.408,-3.16 (inactive),2.14 (inactive),0.838,0.239,1.09,0.91,-0.887,0.185,1.14,0.69 (inactive),-0.191,0.424,1.26 (inactive)
COCCOC(=O)N1C(=O)[C@@]2(c3cc(C#CCNC(N)=O)ccc31)[C@H](c1ccc(O)cc1)N1[C@H](c3ccccc3)[C@H](c3ccccc3)OC(=O)[C@H]1[C@@H]2C(=O)N1CCN(c2ncccn2)CC1,-0.279 (inactive),-0.191,2.78 (inactive),1.32 (inactive),0.528 (inactive),0.973 (inactive),-0.43,1.23 (inactive),-0.121 (inactive),1.13,-0.652,-0.901,0.527,-0.0396,-1.05,-2.34,0.703 (inactive),-0.322,-1.14,-0.163 (inactive)
Cc1ccc(C(C)CC(O)C2C=CC3C(=O)N(c4ccccc4)C(=O)C3N2Nc2ccc(C#N)cc2)o1 (stereo not given),0.249 (inactive),0.198,7.4 (inactive),0.478 (inactive),0.45 (inactive),-0.397 (inactive),0.729,-2.43 (inactive),-3.34 (inactive),-2.6,0.491,-0.0968,0.459,-3.7,-0.355,0.175,-0.155 (inactive),-1.05,-1.2,-1.17 (inactive)
CO[C@H]1O[C@H](CO)[C@@H](OC(=O)c2ccc(Br)cc2)[C@@H]2OC(=O)[C@H](Cc3ccccc3)C/C=C/C[C@@H](Cc3ccccc3)C(=O)O[C@@H]12,2.28 (inactive),-0.715,2.36 (inactive),-0.765 (inactive),-1.53 (inactive),-1.02 (inactive),1.92,-4.18 (inactive),-0.416 (inactive),-1.82,1.77,0.863,0.857,-0.389,0.0226,-0.0867,-1.37 (inactive),0.796,-0.823,-1 (inactive)
CCOC(=O)C[C@H]1[C@H](OC(=O)c2cc3ccccc3oc2=O)[C@@H](NC(=O)c2ccc3ccccc3c2)c2cc(OCCCO)ccc2N1C(=O)Cc1ccc(OC)cc1,-0.62 (inactive),-0.0479,7.22 (inactive),0.935 (inactive),0.703 (inactive),0.525 (inactive),-0.24,3.04 (inactive),1.01 (inactive),1.94,-0.103,0.528,-0.425,0.226,0.0557,-0.527,0.06 (inactive),-0.229,0.0571,0.379 (inactive)
CN1C(=O)C2C(C1=O)C1C=C(CCCO)C2C(c2cccs2)N1Cc1cc2c(cc1Br)OCO2 (stereo not given),-0.139 (inactive),-0.0587,25.1 (active),15.9 (active),0.0521 (inactive),1.58 (inactive),0.791,0.196 (inactive),0.0713 (inactive),0.741,0.952,0.225,0.557,-0.635,-1.44,-0.129,-0.859 (inactive),-0.309,0.872,-0.0723 (inactive)
O=C1N(CCS(=O)(=O)c2ccccc2)Cc2ccccc2[C@@H]2OC(c3ccc(OCCCO)cc3)=N[C@]12CCS(=O)(=O)c1ccccc1,-0.769 (inactive),0.568,26 (active),18.8 (active),3.14 (inactive),2.44 (inactive),-0.355,1.5 (inactive),2.01 (inactive),1.96,1.35,0.859,0.345,-0.635,-1,-1.65,1.72 (inactive),-0.933,-1.01,0.409 (inactive)
